From PubChem BioAssay (NCATS)
Values without a mark were called inactive. Unless noted, the call rests on the fitted dose curve.

Target: DNA polymerase III PolC-type (Bacillus subtilis (strain 168)) (UniProt P13267)
Test: qHTS Validation Assay for the Inhibitors of DNA Replication in Gram-Positive Bacteria (AID 485295; active means well fitted inhibition curve with a large enough effect;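 further: reconstituted holoenzyme with PolC plus beta clamp SSB and primase; PicoGreen fluorescence of double-stranded DNA made on primed circular M13 template; 0% = DMSO wells and -100% = EDTA-quenched background wells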)
Conditions: Gram-positive bacterial DNA replication assay; series mostly up to 57.1 µM; activity change, negative = inhibition: at the top concentration
Outline: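 Primed replication of single-stranded M13Gori by a four-protein B. subtilis holoenzyme is measured at room temperature. Double-stranded product is quantified by PicoGreen fluorescence after an EDTA stop; inhibition is scaled between DMSO and EDTA controls.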

DNA polymerase III PolC-type (Bacillus subtilis (strain 168)), sequence (P13267 whole entry, looked up): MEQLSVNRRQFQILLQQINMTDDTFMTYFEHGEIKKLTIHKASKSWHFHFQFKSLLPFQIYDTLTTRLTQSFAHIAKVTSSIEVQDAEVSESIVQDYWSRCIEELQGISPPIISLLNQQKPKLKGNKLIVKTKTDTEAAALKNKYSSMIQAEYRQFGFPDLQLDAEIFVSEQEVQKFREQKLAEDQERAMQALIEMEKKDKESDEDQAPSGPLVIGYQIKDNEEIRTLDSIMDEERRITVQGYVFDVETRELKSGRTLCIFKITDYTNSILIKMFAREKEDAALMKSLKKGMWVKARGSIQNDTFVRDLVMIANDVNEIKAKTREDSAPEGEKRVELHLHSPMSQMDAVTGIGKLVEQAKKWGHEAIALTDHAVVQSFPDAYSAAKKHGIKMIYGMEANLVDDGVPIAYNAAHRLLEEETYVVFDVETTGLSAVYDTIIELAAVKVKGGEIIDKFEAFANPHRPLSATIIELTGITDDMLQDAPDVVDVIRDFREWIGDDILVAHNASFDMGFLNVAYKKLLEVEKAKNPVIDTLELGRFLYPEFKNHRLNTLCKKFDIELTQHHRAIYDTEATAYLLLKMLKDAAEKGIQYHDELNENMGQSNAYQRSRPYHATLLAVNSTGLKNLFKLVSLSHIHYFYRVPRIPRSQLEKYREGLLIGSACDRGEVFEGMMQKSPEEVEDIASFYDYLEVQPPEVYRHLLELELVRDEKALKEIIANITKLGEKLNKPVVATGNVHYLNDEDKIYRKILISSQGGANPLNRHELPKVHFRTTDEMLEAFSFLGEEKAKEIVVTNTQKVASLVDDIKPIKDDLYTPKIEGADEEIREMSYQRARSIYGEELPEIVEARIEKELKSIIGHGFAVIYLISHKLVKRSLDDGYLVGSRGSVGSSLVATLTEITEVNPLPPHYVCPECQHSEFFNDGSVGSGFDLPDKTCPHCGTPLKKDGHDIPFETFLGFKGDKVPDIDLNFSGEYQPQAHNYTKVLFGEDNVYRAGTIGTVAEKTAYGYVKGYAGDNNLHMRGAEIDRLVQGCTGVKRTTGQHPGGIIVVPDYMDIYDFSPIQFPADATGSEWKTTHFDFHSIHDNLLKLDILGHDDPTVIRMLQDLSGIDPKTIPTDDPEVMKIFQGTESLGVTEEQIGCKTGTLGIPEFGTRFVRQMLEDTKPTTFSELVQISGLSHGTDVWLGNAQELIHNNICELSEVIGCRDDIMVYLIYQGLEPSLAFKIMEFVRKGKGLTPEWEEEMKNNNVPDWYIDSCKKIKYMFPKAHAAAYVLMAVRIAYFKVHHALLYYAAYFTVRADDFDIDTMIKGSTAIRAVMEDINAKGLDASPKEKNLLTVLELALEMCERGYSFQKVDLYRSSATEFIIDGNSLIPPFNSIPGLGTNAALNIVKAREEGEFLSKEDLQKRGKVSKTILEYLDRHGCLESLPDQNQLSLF

Structure (SMILES)	activity change, negative = inhibition [%]
CC(=O)SCC[N+](C)(C)C	4.7
O=C(O)c1cc(=O)c2ccccc2[nH]1	1.45
CN1[C@@H](CC(=O)c2ccccc2)CCC[C@H]1C[C@H](O)c1ccccc1	4.99
C[C@@H](CN1CCC(Cc2ccccc2)CC1)[C@@H](O)c1ccc(O)cc1	5.97
OCC1O[C@H](O)C(Cl)C(O)C1O (some centres undefined)	2.13
NC(=O)C(=O)O	5.85
S=C(S)OC1CC2CC1C1CCCC21 (centres undefined)	5.5
CCCCCCCCCCCCCCCC(=O)NCC(COP(=O)([O-])OCC[N+](C)(C)C)OCC (centres undefined)	-19.4
CN(C)c1nc(N)c(C(=O)N=C(N)N)nc1Cl	-2.5
N=C(N)SCCc1ccc(CCSC(=N)N)cc1	-2.86
C=CC(N)CCC(=O)O (centres undefined)	-5.91
COc1cc2c(CCNC(C)=O)c[nH]c2cc1Cl	1.82
COc1cc(C(O)CO)ccc1OS(=O)(=O)O (centres undefined)	-2.49
c1ccc(-c2ccccn2)nc1	-3.96
NO	-2.14
O=C(O)c1cc(=O)c2c(Cl)cc(Cl)cc2[nH]1	-1.66
NCCSSCCN	2.94
O=c1[nH]c2cc([N+](=O)[O-])c([N+](=O)[O-])cc2[nH]c1=O	1.92
CN1C2CCC1CC(OC(=O)C(O)c1ccccc1)C2 (centres undefined)	3.09
O=C(O)[C@@H]1C[C@@H](C(=O)O)N1	-3.64
Cn1c(=O)c2[nH]c(-c3ccccc3)nc2n(C)c1=O	9.31

Target: Tumor susceptibility gene 101 protein (Homo sapiens) (UniProt Q99816)
Sequence (Q99816 whole entry, looked up): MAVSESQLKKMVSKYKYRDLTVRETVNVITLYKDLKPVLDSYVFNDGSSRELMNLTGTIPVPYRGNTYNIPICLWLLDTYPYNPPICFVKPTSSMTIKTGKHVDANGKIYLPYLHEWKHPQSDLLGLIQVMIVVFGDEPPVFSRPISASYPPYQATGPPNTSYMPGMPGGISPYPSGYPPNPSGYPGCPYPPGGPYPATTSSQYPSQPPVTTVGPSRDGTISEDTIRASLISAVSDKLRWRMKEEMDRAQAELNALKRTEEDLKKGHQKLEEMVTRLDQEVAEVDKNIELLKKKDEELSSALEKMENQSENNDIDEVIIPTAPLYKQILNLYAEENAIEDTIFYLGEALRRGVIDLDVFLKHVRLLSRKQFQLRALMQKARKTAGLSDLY
Test: qHTS Validation Assay for Iinhibitors of HIV-1 Budding by Blocking the Interaction of PTAP/TSG101 (AID 485342); further: 0% is about no effect
Conditions: TSG101-PTAP binding, fluorescence polarization, 4-point titration; series mostly up to 115 µM; fluorescence change: at the top concentration
Outline: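 Fluorescence anisotropy measured PTAP-Tsg101 interaction. Final concentrations were 10 uM protein domain and 50 nM labeled peptide, equilibrated 20 min at room temperature.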

Structure (SMILES)	fluorescence change [%]
CC(=O)SCC[N+](C)(C)C	4.09
NCCCCCCCCCCN	-0.382
CN1[C@@H](CC(=O)c2ccccc2)CCC[C@H]1C[C@H](O)c1ccccc1	2.24
C[C@@H](CN1CCC(Cc2ccccc2)CC1)[C@@H](O)c1ccc(O)cc1	0.471
Cc1ccc(C(=O)O[C@H](C(=O)O)[C@@H](OC(=O)c2ccc(C)cc2)C(=O)O)cc1 (tested in a mixture with another compound)	-6.05
NCCCCC(=O)O	6
O=C(O)CC1CCCc2ccccc2C1O (centres undefined)	2.16
S=C(S)OC1CC2CC1C1CCCC21 (centres undefined)	4
CC(=O)N[C@H](C(=O)O)C(C)(C)SN=O	-0.656
CC1CN(S(=O)(=O)c2cccc3cnccc23)CCN1 (centres undefined)	-7.44
CCCCCCCCCCCCCCCC(=O)NCC(COP(=O)([O-])OCC[N+](C)(C)C)OCC (centres undefined)	0.265
CN(C)c1nc(N)c(C(=O)N=C(N)N)nc1Cl	2.85
N=C(N)SCCc1ccc(CCSC(=N)N)cc1	3.52
CN1CCC[C@H]1c1cccnc1	2.52
O=C(O)CNC(=O)C(CS)Cc1ccccc1 (centres undefined)	-1.67
C=CC(N)CCC(=O)O (centres undefined)	2.94
COc1cc2c(CCNC(C)=O)c[nH]c2cc1Cl	1.64
COc1cc(C(O)CO)ccc1OS(=O)(=O)O (centres undefined)	3.6
O=C(O)c1cc(=O)c2c(Cl)cc(Cl)cc2[nH]1	3.04
NCCSSCCN	2.49
O=c1[nH]c2cc([N+](=O)[O-])c([N+](=O)[O-])cc2[nH]c1=O	4.25
CN1C2CCC1CC(OC(=O)C(O)c1ccccc1)C2 (centres undefined)	4.47
O=C(O)[C@@H]1C[C@@H](C(=O)O)N1	-1.26
